# Cruzain Triton – blocks cruzain activity in presence of Triton detergent; P25779; purified cruzain, Z-FR-AMC fluorescence, 0.01% Triton; Potency, µM, inactives show max response, negative = inhibition, most hits filed as inhibitors; 200,000 tested, 0.43% active;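 also: plate controls were neutral wells for no effect and buffer without enzyme for full effect; nearly all actives have a fitted effect of over 40% in size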
# Target sequence (P25779 123-467 limits assumed): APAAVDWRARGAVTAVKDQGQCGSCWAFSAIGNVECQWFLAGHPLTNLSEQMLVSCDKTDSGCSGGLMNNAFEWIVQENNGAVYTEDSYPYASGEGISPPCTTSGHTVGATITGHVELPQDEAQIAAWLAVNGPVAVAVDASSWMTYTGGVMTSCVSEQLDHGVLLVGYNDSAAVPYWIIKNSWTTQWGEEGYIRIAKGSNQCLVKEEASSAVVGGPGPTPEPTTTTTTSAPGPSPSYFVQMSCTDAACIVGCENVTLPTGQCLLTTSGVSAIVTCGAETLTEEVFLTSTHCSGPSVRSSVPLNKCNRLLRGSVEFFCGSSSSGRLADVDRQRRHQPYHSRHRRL
#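 15 min RT preincubation of 1.5 nM cruzain with compound, then 2 uM Z-FR-AMC added; kinetic AMC fluorescence, 60 s delta. Triton X-100 0.01%, pH 5.5.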
# Cruzain inh noDet – blocks cruzain activity in detergent-free assay; 200,000 tested, 2.3% active; AID 1476; purified cruzain, Z-FR-AMC fluorescence, no detergent; Potency, µM, inactives show max response, negative = inhibition, usual class: inhibitors; P25779;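 also: plate controls were enzyme without inhibitor for no effect and buffer without enzyme for full effect; nearly all actives have a fitted effect of over 40% in size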
#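 Detergent-free condition (0.00005% Triton X-100) in acetate buffer pH 5.5 with DTT. 1.5 nM enzyme and compound were pre-mixed 15 min, then 2 uM Z-FR-AMC substrate added; reaction progress from fluorescence change between first and third reads (60 s).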
# An asterisk follows results filed as active; ? = inconclusive. A selection: hits, their analogues and other compounds. The true share with any hit is near 2.4%. Calls follow the shape of the dose curve; as a rule, active = well fitted curve in the direction sought with a large enough effect; inconclusive = small, poorly fitted or top-dose-only effect, or another doubt; inactive = no such curve, though single readings can be large; an effect the other way counts as inactive or inconclusive. Potency is read from the fitted curve at half-maximal effect.
SMILES,Cruzain Triton,Cruzain inh noDet
CCN(c1ccccc1)S(=O)(=O)c1ccc(Cl)c(NC(=O)COC(=O)c2ccc(Cl)c(N)c2)c1,-4%,25µM*
Cc1ccc(-n2ncc3c(=O)n(Cc4ccccc4C)cnc32)cc1C,0%,-8%
CCCCOC(=O)CSc1nnc(-c2ccc(C)cc2)o1,-7%,-3%
Cc1ccc2nc(SCc3nnc(-c4ccccc4Br)o3)[nH]c2c1,-30%,20µM*
C=C1CCC2C(C)(CO)C(O)CCC2(C)C1C/C=C1\C(=O)OCC1O (stereo not given),0%,-2%
O=C(Nc1nc(=O)c2ccccc2s1)c1ccc(Cl)cc1,-2%,10µM*
COCCNc1nc(-c2ccccc2Cl)nc2ccccc12,-2%,7%
CC/C=C\C/C=C\C/C=C\C/C=C\C/C=C\C/C=C\CCC(=O)NCCCC(=O)O,-2%,-6%
Cc1cc(OCC(=O)Nc2ccc(C(=O)OC3CCCCC3)cc2)ccc1Cl,0%,-9%
O=C(CCN1Cc2ccccc2C1)c1ccc2c(c1)OCCO2,-25%,?
COC(=O)c1sc(-c2ccccc2)cc1NC(=O)c1ccc(F)cc1,-3%,10µM*
O=C(c1ccc2nc(-c3ccco3)c(-c3ccco3)nc2c1)N1CCN(c2ccccc2)CC1,?,-2%
CCc1ccc(NC(=O)CSc2nc3c([nH]c4ccccc43)c(=O)n2-c2ccc(C)cc2)cc1,-2%,?
COc1cccc(-n2c(SCC(=O)Nc3ccc(F)cc3F)nc3c([nH]c4ccccc43)c2=O)c1,-1%,-5%
Cc1cccc(C(=O)Nc2ccc(NC(=O)Cc3ccc(Cl)cc3)cc2)c1,1%,?
Cc1cccc(C(=O)N2CCc3cc(-c4nc(NC(=O)Cn5nnc6ccccc6c5=O)sc4C)ccc32)c1,-4%,10µM*
CC(C)(C)c1nc(SCC(=O)Nc2nc3c(s2)CCCC3)c2ccccc2n1,-14%,?
CCOC(=O)c1c(-c2ccc(F)cc2)csc1NC(=O)c1c(-c2ccccc2)noc1C,-5%,-49%
COc1ccc(OC)c(NC(=O)CC2SC(=Nc3ccccc3)N(CCc3ccccn3)C2=O)c1 (stereo not given),-4%,?
Cc1nc(C)c(-c2ccc(SCC(=O)Nc3ccccc3F)nn2)s1,-15%,-5%
Cn1cnc2c(=O)oc3ccc(S(=O)(=O)Nc4ccc(F)cc4)cc3c21,-2%,22%
CCCCCCCCC[n+]1cccc2c3ccccc3ccc21,-9%,-2%
O=c1c2ccccc2[nH]c(=S)n1Cc1cccs1,-3%,25µM*
Cc1ccc(C(=O)NC(=S)Nc2cccc(-c3nc4ccccc4s3)c2)cc1,0%,?
COc1ccc(/C=C2\SC(=S)N(CC(=O)Nc3nnc(C)s3)C2=O)cc1,-14%,16µM*
SMILES,Cruzain Triton,Cruzain inh noDet
COc1cc(-c2nnc(-c3cccs3)o2)cc(OC)c1OC,-1%,-1%
O=C(Nc1ccccc1)C(=O)c1cn(CC(=O)N2CCCCC2)c2ccccc12,-9%,-20%
O=C(Cn1c(=O)nc(-c2ccccc2)c2cc(Cl)ccc21)Nc1ccc(F)c(Cl)c1,0%,-9%
COc1ccc2c(CNCCc3ccccc3OC)c(C(=O)O)n(Cc3ccc(F)cc3Cl)c2c1,-7%,?
O=C(COc1ccc2c(c1)OCO2)Nc1ccc2c(c1)oc1ccccc12,-1%,10µM*
O=C(CC1Sc2ccccc2NC1=O)OCC(=O)N1CCc2ccccc21 (stereo not given),-7%,?
c1ccc(-c2nc(NCC3CCCO3)c3ccccc3n2)nc1 (stereo not given),4%,0%
CC(=O)Nc1ccc(S(=O)(=O)NCc2ccc3c(c2)CCN3C(C)=O)cc1,0%,4%
COc1cccc(C(=O)/C=C/c2ccc(N3CCCCC3)c([N+](=O)[O-])c2)c1,-5%,6%
COc1cc(NS(=O)(=O)c2ccc(NS(=O)(=O)c3ccccc3)cc2)nc(OC)n1,-2%,-3%
CCOC(=O)c1ccc(NC(=O)c2cccc3c(=O)c4c([nH]c23)CCCC4)cc1,-6%,-1%
Cc1c(Cc2ccccc2)sc(NC(=O)/C=C/c2cccc3ccccc23)c1C(N)=O,-5%,5µM*
CCOC(=O)c1cccc(NC(=O)C2CCN(S(=O)(=O)c3c(C)noc3/C=C/c3ccc(C)cc3)CC2)c1,-1%,-11%
Cc1cccc2sc(N(Cc3cccnc3)C(=O)CCS(=O)(=O)c3ccccc3)nc12,-3%,-3%
O=C(NC(Cc1ccccc1)C(=O)Oc1ccc2c(C(F)(F)F)cc(=O)oc2c1)OCc1ccccc1 (stereo not given),11µM*,?
CCc1cccc(NC(=O)Cn2c(=O)n(-c3cccc(Cl)c3)c(=O)c3c2c2cc(C)ccc2n3C)c1,-1%,-6%
CN1/C(=C\C(=O)COC(=O)CN2C(=O)C3CC=CCC3C2=O)C(C)(C)c2ccccc21 (stereo not given),-8%,9%
O=C(COC(=O)/C=C/c1cccc(C(F)(F)F)c1)NC(c1ccccc1)c1ccccc1,0%,16µM*
CC1=C(C(N)=O)C(c2cccc(Br)c2)n2nc(SCc3ccccc3Cl)nc2N1 (stereo not given),0%,-29%
N#C/C(=C\c1ccc(-c2ccc(Br)cc2)o1)C(=O)Nc1ccccc1O,0%,15%
CCOc1ccccc1NC(=O)COc1cccc2c(=O)n(CCOC)ccc12,-2%,1%
O=C(N/N=C\c1ccc(-c2ccc([N+](=O)[O-])cc2)o1)c1ccc2c(c1)OCO2,-1%,7.9µM*
CCN(CC)CCNc1ncnc2c1[nH]c1ccc(OC)cc12,4%,?
O=C(Nc1nc(-c2ccccc2)c(C(=O)c2ccccc2)s1)c1ccc(S(=O)(=O)N2CCCCC2)cc1,-5%,7.9µM*
CCOC(=O)c1sc(N(Cc2ccccc2)C(=O)COC(=O)c2ccccc2O)nc1C,-7%,-16%
SMILES,Cruzain Triton,Cruzain inh noDet
Cc1ccc(CNC(=O)c2cc(-c3ccc(Cl)cc3)on2)cc1,-1%,9%
O=C(CN1CCN(c2ccccc2)CC1)Nc1nnc(-c2ccccc2)s1,-4%,-4%
Cc1ccc(N/N=C(\Cc2nc3ccccc3[nH]2)c2ccccc2)cc1,-3%,25µM*
Cc1cc(Oc2nc3c(C)cccn3c(=O)c2/C=C(\C#N)S(=O)(=O)c2ccc(Cl)cc2)ccc1Cl,-1%,13µM*
COC(=O)c1ccc2c(=O)n(CCCCCC(=O)N3CCN(c4ccc(OC)cc4)CC3)c(=O)[nH]c2c1,1%,-15%
COc1ccc(-c2noc(-c3ccc(NCc4ccco4)c([N+](=O)[O-])c3)n2)cc1OC,-3%,?
COc1ccc(NC(=O)c2nc(S(C)(=O)=O)ncc2N(Cc2ccc(C)cc2)Cc2ccco2)cc1Cl,-3%,10µM*
O=C(Nc1ccc(OC(F)(F)F)cc1)c1cc2ccccn2n1,-2%,25µM*
Cc1ccccc1Cn1c(CCCNC(=O)C2CCCCC2)nc2ccccc21,-8%,-6%
CCOc1ccc(S(=O)(=O)N(CC(=O)Nc2ccc(OC)c(Cl)c2)c2ccccc2)cc1,0%,5%
CCc1ccccc1NC(=O)CSc1nc2c(c(-c3ccco3)c1C#N)CCCC2,-7%,-17%
COc1ccc(-n2c(/C=C/c3cccc4ccccc34)nc3ccccc3c2=O)cc1OC,-3%,?
O=C(Nc1ccc([N+](=O)[O-])cc1)C1CC1(c1ccccc1)c1ccccc1 (stereo not given),-9%,5%
CC(=O)N1CC[C@@H]2CC(=O)CC[C@@H]21,6%,-5%
O=C(NCCc1ccc(Cl)cc1)c1ccc2c(c1)N(Cc1ccccc1)C(=O)CS2,0%,32µM*
Cc1ccc(S(=O)(=O)N2CCN(Cc3nc4ccc(C)cc4o3)CC2)c(C)c1,-4%,-2%

# Compound activity as filed in PubChem BioAssay.
